Measured values taken from PubChem BioAssay (Tox21).
Results filed as inconclusive are left out. Active and inactive are the calls of the source. Unless noted, the call rests on the fitted dose curve; in most records, active means well fitted curve in the direction sought with a large enough effect in the repeat runs; inconclusive means weak or mixed curves; inactive means no such curve, though single readings can be large; an effect the other way counts as inactive or inconclusive.

Tests used:
[1] = qHTS assay to identify small molecule antagonists of the estrogen related receptor (ERR) signaling pathway from Tox21 library - cell viability counter screen (AID 1224834); further: nearly all actives have a fitted effect of over 30% in size; further: potency means the concentration at half of the fitted maximal effect
Summary of the method: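 CellTiter-Fluor fluorescence measured; ERR cells; 17.5 h compound incubation at 37 C; 30 min reagent step.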

[2] = biological target: Luciferin 4-monooxygenase (Photinus pyralis) (UniProt P08659); assay: qHTS assay to identify small molecule inhibitors of firefly luciferase (AID 1224835); further: nearly all actives have a fitted effect of over 25% in size; further: potency means the concentration at half of the fitted maximal effect
Chain of Luciferin 4-monooxygenase (Photinus pyralis) (P08659 whole entry, looked up): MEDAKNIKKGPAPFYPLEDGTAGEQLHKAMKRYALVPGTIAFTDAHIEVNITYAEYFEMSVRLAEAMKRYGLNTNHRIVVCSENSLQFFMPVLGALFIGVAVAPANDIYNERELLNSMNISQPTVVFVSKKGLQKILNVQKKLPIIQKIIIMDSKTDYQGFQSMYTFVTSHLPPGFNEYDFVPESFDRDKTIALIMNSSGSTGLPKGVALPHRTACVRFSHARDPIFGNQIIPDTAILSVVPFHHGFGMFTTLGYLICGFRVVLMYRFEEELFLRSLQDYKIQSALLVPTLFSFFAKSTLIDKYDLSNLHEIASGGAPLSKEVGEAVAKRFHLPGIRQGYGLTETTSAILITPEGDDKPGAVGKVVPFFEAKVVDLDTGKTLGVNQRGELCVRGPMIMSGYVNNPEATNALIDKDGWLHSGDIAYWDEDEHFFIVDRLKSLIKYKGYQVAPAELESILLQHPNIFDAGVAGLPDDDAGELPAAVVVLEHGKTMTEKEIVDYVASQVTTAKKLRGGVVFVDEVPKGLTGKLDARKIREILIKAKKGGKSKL
Summary of the method: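 Biochemical qHTS: compounds run as interplate titrations against purified firefly enzyme, with D-luciferin and ATP each at its KM concentration. Light output recorded by CCD imaging.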

[3] = qHTS assay to identify small molecule agonists of the constitutive androstane receptor (CAR) signaling pathway - cell viability counter screen (AID 1224836); further: series mostly up to about 92 µM; nearly all actives have a fitted effect of over 45% in size
Summary of the method: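 Counter screen multiplexed with the CAR reporter readout: HepG2 cells co-transfected with hCAR and the CYP2B6-2.2kb construct receive a 15-concentration compound series and 0.75 uM PK11195 (final), then CellTiter-Fluor fluorescence is read after 23 h.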

[4] = qHTS assay to identify small molecule antagonists of the estrogen related receptor signaling pathway with the pleiotropic PPARgamma coactivator (PGC) from Tox21 10K library - cell viability counter screen (AID 1224840; active means well fitted cell-killing curve with a large enough effect in the repeat runs, not every such curve was filed as active; further: nearly all actives have a fitted effect of over 40% in size; further: potency means the concentration at half of the fitted maximal effect)
Summary of the method: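 Here the PGC/ERR cells serve as a cytotoxicity control: they are exposed to compounds for 17.5 hours at 37 C, and live-cell signal is quantified using CellTiter-Fluor fluorescence.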

[5] = qHTS assay to identify small molecule antagonists of the constitutive androstane receptor (CAR) signaling pathway - cell viability counter screen (AID 1224837); further: series mostly up to about 92 µM; nearly all actives have a fitted effect of over 45% in size
Summary of the method: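 Using CellTiter-Fluor, viability is scored in HepG2 cells stably carrying hCAR and a 2.2kb CYP2B6 reporter after 23 hr compound exposure across 15 concentrations, with CITCO present at 50 nM.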

[6] = biological target: Nuclear receptor subfamily 1 group I member 3 (Homo sapiens) (UniProt Q14994); assay: qHTS assay to identify small molecule agonists of the constitutive androstane receptor (CAR) signaling pathway (AID 1224839); further: nearly all actives have a fitted effect of over 15% in size; further: potency means the concentration at half of the fitted maximal effect
Chain of Nuclear receptor subfamily 1 group I member 3 (Homo sapiens) (Q14994 whole entry, looked up): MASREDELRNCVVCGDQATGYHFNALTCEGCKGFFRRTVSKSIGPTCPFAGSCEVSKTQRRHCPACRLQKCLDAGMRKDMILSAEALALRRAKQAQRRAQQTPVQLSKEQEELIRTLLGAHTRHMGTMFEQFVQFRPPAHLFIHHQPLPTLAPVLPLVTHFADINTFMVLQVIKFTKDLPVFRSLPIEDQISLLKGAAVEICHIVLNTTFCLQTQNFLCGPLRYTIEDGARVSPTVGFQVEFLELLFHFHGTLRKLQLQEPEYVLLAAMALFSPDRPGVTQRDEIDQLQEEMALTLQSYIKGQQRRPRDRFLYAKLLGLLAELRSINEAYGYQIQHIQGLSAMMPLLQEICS
Summary of the method: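 A 15-concentration quantitative screen uses HepG2 cells co-transfected stably with human CAR and CYP2B6-2.2kb reporter. Treatment lasts 24 h with 0.75 uM PK11195 final present; ONE-Glo luminescence is the signal.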

[7] = biological target: Nuclear receptor subfamily 1 group I member 3 (Homo sapiens) (UniProt Q14994); assay: qHTS assay to identify small molecule antagonists of the constitutive androstane receptor (CAR) signaling pathway (AID 1224838);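 further: HepG2 cells stably expressing hCAR with CYP2B6 luciferase reporter stimulated by CITCO; nearly all actives have a fitted effect of over 40% in size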; further: potency means the concentration at half of the fitted maximal effect
Summary of the method: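 Reporter luminescence was quantified after 24 h exposure of hCAR/CYP2B6-2.2kb double-stable HepG2 cells to compounds at 15 concentrations in the presence of 50 nM CITCO final.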

[8] = qHTS assay to identify small molecule antagonists of the estrogen related receptor signaling pathway with the pleiotropic PPARgamma coactivator (PGC) from Tox21 10K library (AID 1224841; call rule not given here; further: actives are mostly falling curves and most rising ones were filed inactive; nearly all actives have a fitted effect of over 50% in size; further: potency means the concentration at half of the fitted maximal effect)
Summary of the method: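 Each well held 2,000 PGC/ERR cells, pre-incubated six hours (37 C, 5% CO2). Test substances in DMSO were added by pin tool and left for 18 h at 37 C before luciferase detection by One-Glo.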

[9] = qHTS assay to identify small molecule agonists of the estrogen related receptor signaling pathway with the pleiotropic PPARgamma coactivator (PGC) from Tox21 10K library (AID 1224842); further: nearly all actives have a fitted effect of over 15% in size; further: potency means the concentration at half of the fitted maximal effect
Summary of the method: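 PGC/ERR reporter cell line, 2,000 cells per well, incubated 6 h at 37 C before 23 nL compound in DMSO was added. After 18 h at 37 C, One-Glo luminescence read following 30 min at room temperature.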

Measured: Potency

CCC(C)(O)CCC=C(C)C (configuration not stated)
inactive: [1] | [2] | [3] | [4]

CCc1nn(CCCN2CCN(c3cccc(Cl)c3)CC2)c(=O)n1CCOc1ccccc1
active: [1] 29.8 µM
inactive: [2] | [5] | [6] | [4]

COc1cc2ncnc(Nc3ccc(F)c(Cl)c3)c2cc1OCCCN1CCOCC1
inactive: [2] | [7] | [6]
active: [1] 21.1 µM

CNC(=O)N(c1ccccc1)c1ccccc1
not listed: [5] | [9]
inactive: all other assays above

Fc1ccccc1[C@@H](F)COC1CCC(Nc2ncnc3[nH]ncc23)CC1 (some centres not stated)
active: [1] 30.6 µM
inactive: [2] | [7] | [6]

CC(C)C(OC(=O)c1ccccc1)C(C)(C)COC(=O)c1ccccc1 (configuration not stated)
inactive: [1] | [2] | [3] | [4]

CCCCC1C(=O)N(c2ccccc2)N(c2ccc(O)cc2)C1=O (configuration not stated)
active: [1] 18.8 µM
inactive: [2] | [3] | [6] | [9]

N#C[C@@H]1C[C@@H]2C[C@@H]2N1C(=O)[C@@H](N)C12CC3CC(CC(O)(C3)C1)C2
not listed: [5]
inactive: all other assays above

CC(N)CN (configuration not stated)
inactive: [1] | [2] | [3] | [4]

CCCOCCOCCO
not listed: [5] | [8] | [9]
inactive: all other assays above

C=CCNc1nc(NCC=C)nc(N2CCN(C(c3ccc(F)cc3)c3ccc(F)cc3)CC2)n1
not listed: [5] | [8] | [9]
inactive: all other assays above

NC(=O)N(O)[C@@H]1C=C[C@H](Oc2cccc(Oc3ccc(F)cc3)c2)C1
inactive: [1] | [5] | [8]
active: [2] 31.7 µM

C[C@@H]1C[C@H]2[C@@H]3CCC4=CC(=O)C=C[C@]4(C)[C@@]3(F)[C@@H](O)C[C@]2(C)[C@H]1C(=O)CO
inactive: [1] | [2] | [3] | [6] | [4]

CCCCC(=O)O[C@]1(C(=O)CO)CC[C@H]2[C@@H]3CCC4=CC(=O)CC[C@]4(C)[C@H]3[C@@H](O)C[C@@]21C
not listed: [5] | [9]
inactive: all other assays above

Nc1ccc(S(=O)(=O)O)c(N)c1
not listed: [6] | [7] | [9]
inactive: all other assays above

CC(C)CCCCCCOC(=O)CCCCC(=O)OCCCCCCC(C)C
inactive: [1] | [2] | [3] | [4]

O=C(C(=O)c1ccccc1)c1ccccc1
inactive: [1] | [2] | [3] | [4] | [8]

CC(C)CCCCCOC(=O)CCCCC(=O)OCCCCCC(C)C
not listed: [5]
inactive: all other assays above

O=C(CCCN1CCN(c2ccc(F)cc2)CC1)NC1c2ccccc2CSc2ccccc21 (configuration not stated)
active: [7] 29.8 µM
inactive: [1] | [2] | [6] | [4]

CCCCCCOC(=O)C(C)C
not listed: [6] | [7]
inactive: all other assays above

CC1=C(/C=C/C(C)=C\C=C\C(C)=C\C(=O)O)C(C)(C)CCC1
inactive: [3]
active: [1] 54.5 µM | [2] 39.9 µM | [6] 24.3 µM

CC(C)(O)c1ccccc1CC[C@@H](SCC1(CC(=O)O)CC1)c1cccc(/C=C/c2ccc3ccc(Cl)cc3n2)c1
not listed: [6] | [7]
inactive: all other assays above

Cc1ccc(/C=N/n2c(-c3ccccc3)csc2=S)cc1
active: [6] 29.8 µM
not listed: [5] | [9]
inactive: all other assays above

COc1cc2c(N3CCN(C(=O)Nc4ccc(OC(C)C)cc4)CC3)ncnc2cc1OCCCN1CCCCC1
active: [1] 29.8 µM | [7] 15 µM | [4] 29.8 µM | [9] 33.5 µM
inactive: [2] | [6] | [8]

CCCCOC(=O)CCS
inactive: [1] | [2] | [3] | [6] | [4]

OC(CCCN1CCCCC1)(c1ccccc1)c1ccccc1
not listed: [5] | [7]
inactive: all other assays above

Cc1ccc(Nc2nccc(N(C)c3ccc4c(C)n(C)nc4c3)n2)cc1S(N)(=O)=O
active: [1] 29.8 µM | [2] 30.9 µM | [6] 4.73 µM | [8] 23.7 µM
inactive: [3] | [9]

C=CCOC(=O)/C=C\C(=O)OCC=C
not listed: [5] | [8] | [9]
inactive: all other assays above
